High-throughput results: PubChem BioAssay, National Center for Advancing Translational Sciences (NCATS)
Hits are enriched below; roughly 3.8% of the tested compounds scored in any of these assays.
VDR inhibitor: inhibitors of human vitamin D receptor. VDR-SRC2-3 peptide fluorescence polarization, 2 h. Potency, µM, actives largely listed as inhibitors. actives 0.93% (n = 400,000). AID 504847
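Two reagent solutions held at 4 deg C in the dark were dispensed, compounds pinned at 23 nl, and the mixture incubated 2 h at room temperature. Read-out: fluorescence polarization of VDR–SRC2-3 peptide binding.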
KAT2A inh: inhibitors of human GCN5L2 histone acetyltransferase; Q92830; GCN5L2 HAT assay, ThioGlo1 CoA-SH fluorescence; Potency, µM (titrated, usually from 58.9 µM), actives largely listed as inhibitors; actives 0.21% (n = 390,000); AID 504327
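GCN5L2 (20nM final) in 50mM HEPES, 0.1mM EDTA pH 7.5, 0.01% Tween-20 was preincubated 15 min at room temperature with compound, then given ThioGlo1 (50uM), H3(1-25) peptide (75uM) and acetyl-CoA (70uM); CoA-thiol fluorescence (Ex340/Em540) was read at 0 and 20 min.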
TrxR1 inh: blocks rat thioredoxin reductase 1. O89049. recombinant rTrxR1, NADPH fluorescence consumption, selenite substrate. Potency, µM (series often up to 114 µM), actives largely listed as inhibitors. actives 1% (n = 390,000). AID 588453; also: nearly all actives have a fitted effect of over 65% in size
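Rat TrxR1 (90 nM in the dispensed reagent) was pre-reduced with 400 uM NADPH for 5 min at room temperature, then incubated with compound for 15 min. After 400 uM selenite was added, NADPH fluorescence (Ex 340/Em 450 nm) was followed for 8 min.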
GLS inhibitor: blocks human kidney-isoform glutaminase activity | GLS enzymatic activity, qHTS titration | Potency, µM (highest dose often 45.5 µM), hits mostly inhibitors | actives 0.21% (n = 410,000)
Target sequence (O94925 whole entry, looked up, canonical isoform): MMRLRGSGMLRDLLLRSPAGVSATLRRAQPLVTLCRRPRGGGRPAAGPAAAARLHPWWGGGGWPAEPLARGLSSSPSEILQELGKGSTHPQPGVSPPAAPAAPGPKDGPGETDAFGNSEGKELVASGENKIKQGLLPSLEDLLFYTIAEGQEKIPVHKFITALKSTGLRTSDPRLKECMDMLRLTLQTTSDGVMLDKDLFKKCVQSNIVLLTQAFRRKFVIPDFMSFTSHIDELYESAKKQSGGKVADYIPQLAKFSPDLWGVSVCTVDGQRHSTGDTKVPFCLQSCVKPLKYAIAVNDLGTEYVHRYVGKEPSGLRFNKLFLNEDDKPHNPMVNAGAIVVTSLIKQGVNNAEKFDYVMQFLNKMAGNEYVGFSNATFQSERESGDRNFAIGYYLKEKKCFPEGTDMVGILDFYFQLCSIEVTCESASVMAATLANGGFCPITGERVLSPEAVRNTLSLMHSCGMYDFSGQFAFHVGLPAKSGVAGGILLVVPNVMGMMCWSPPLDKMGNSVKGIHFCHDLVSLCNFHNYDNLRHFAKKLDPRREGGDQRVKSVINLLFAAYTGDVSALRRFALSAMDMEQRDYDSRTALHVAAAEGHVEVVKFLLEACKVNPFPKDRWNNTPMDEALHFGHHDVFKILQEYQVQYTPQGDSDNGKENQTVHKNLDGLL
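hKGA in 45 mM KH2PO4 pH 8.2, 0.02% Tween-20 with pin-transferred compounds; 1 mM L-glutamine (stock) plus glutamate oxidase/HRP/Amplex Red coupling added. Fluorescence read initially and after 30 min at RT.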
Sfp PPTase inh: Sfp phosphopantetheinyl transferase inhibition | Q9F4F7 | actives 3.5% (n = 310,000) | Biochemical Sfp PPTase activity, qHTS | Potency, µM, hits mostly inhibitors | AID 1490;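 also: the enzyme is Sfp with the accession as filed and its product quenches rhodamine fluorescence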
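With Hepes-Na pH 7.6 buffer containing 10 mM MgCl2, Sfp (15 nM) modified BHQ-2-YbbR (12.5 uM) using rhodamine-CoA (5 uM). Two reads 30 minutes apart at 525/598 nm yielded each well's rate.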
TrxR1 substrate: substrates of rat thioredoxin reductase 1 | O89049 | Potency, µM (top dose mostly 114 µM) | purified TrxR1 substrate turnover, NADPH consumption readout | actives 0.01% (n = 390,000); also: nearly all actives have a fitted effect of over 50% in size
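Rat TrxR1, dispensed at 90 nM, was prereduced with 400 uM NADPH (final) for 5 min at ~22 deg C, then incubated with compound 15 min before 400 uM selenite. A first-read NADPH fluorescence drop versus no-compound background flagged substrates.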
Numbers stand for hits; ! = not active in a repeat; [ ] = remark or other dose. Calls follow the shape of the dose curve; as a rule, active = well fitted curve in the direction sought with a large enough effect; inconclusive = small, poorly fitted or top-dose-only effect, or another doubt; inactive = no such curve, though single readings can be large; an effect the other way counts as inactive or inconclusive.

Screening CCOc1cc(CNCCc2c[nH]c3ccccc23)cc(Cl)c1OCC returned VDR inhibitor inactive, KAT2A inh inactive, TrxR1 inh inactive, GLS inhibitor inactive, Sfp PPTase inh inactive and TrxR1 substrate inactive.
Screening CCOC(=O)c1c(-n2c(C)cc(/C=C3/C(=O)NC(=O)N(CC)C3=O)c2C)sc2c1CCCC2 returned VDR inhibitor inactive, TrxR1 inh inactive, GLS inhibitor inactive and TrxR1 substrate inactive.
`CCOP(=O)(OCC)Oc1ccc2ccc(=O)oc2c1` gave VDR inhibitor inactive, KAT2A inh inactive and Sfp PPTase inh inactive.
`C[N+]1([O-])[C@@H]2CC(OC(=O)[C@@H](CO)c3ccccc3)C[C@@H]1[C@H]1O[C@H]12` (some centres not stated) gave VDR inhibitor inactive, KAT2A inh 10µM!, GLS inhibitor inactive and Sfp PPTase inh inactive.
For Cc1cc(/C=C2\C(=O)NC(=O)N(c3ccc(Br)cc3)C2=O)c(C)n1-c1cc(C(=O)O)cc(C(=O)O)c1 the results were VDR inhibitor inconclusive, KAT2A inh inactive, TrxR1 inh inactive, GLS inhibitor 10µM, Sfp PPTase inh inactive and TrxR1 substrate inactive[2.29 µM].
Screening CCN(C(=O)Oc1ccccc1)c1ccc(C(O)(C(=O)OC)C(F)(F)F)cc1 (configuration not stated) returned VDR inhibitor inactive, KAT2A inh inactive, TrxR1 inh inactive, GLS inhibitor inactive, Sfp PPTase inh inactive and TrxR1 substrate inactive.
`C=C/C(=C/C(=O)C[C@H](C)C[C@@H](C)CC[C@H](O)[C@H](C)C(=O)C[C@@H](O)[C@H](C)[C@@H](C)OC(=O)C[C@@H](O)C1=C(C)C(=O)OC1=O)CC` gave VDR inhibitor inconclusive, KAT2A inh 3.2µM and Sfp PPTase inh inactive.
Screening O=C(Nc1cccc(Br)c1)c1c(O)c2c(n(Cc3ccccc3)c1=O)CCCC2 returned VDR inhibitor inactive, KAT2A inh inactive, TrxR1 inh inactive, GLS inhibitor inactive, Sfp PPTase inh inactive and TrxR1 substrate inactive.
`CN1CCN(C(=S)c2ccc([N+](=O)[O-])cc2)CC1` gave VDR inhibitor inconclusive, KAT2A inh inactive, TrxR1 inh inactive, GLS inhibitor inactive, Sfp PPTase inh 13µM and TrxR1 substrate inactive.
C=C1N2CCC(CC2)C1(O)c1ccc(C)cc1 (configuration not stated) was read as VDR inhibitor inactive, KAT2A inh inactive, TrxR1 inh inactive, GLS inhibitor inactive, Sfp PPTase inh inactive and TrxR1 substrate inactive.
FC(F)(F)c1ccc(CNCCc2ccc3c(c2)OCO3)cc1 was read as VDR inhibitor inactive, KAT2A inh inactive, TrxR1 inh inactive, GLS inhibitor inactive, Sfp PPTase inh 79µM and TrxR1 substrate inactive.
Cc1cc(C=C(C#N)C#N)ccc1N1CCCC1 was read as VDR inhibitor inconclusive, KAT2A inh inactive, TrxR1 inh inactive, GLS inhibitor inactive, Sfp PPTase inh inactive and TrxR1 substrate inactive.
Screening CC1CC(OP(O)(=S)c2ccc(N(C)C)cc2NC(=O)c2cccs2)CC(C)(C)C1 (configuration not stated) returned VDR inhibitor 45µM, KAT2A inh inactive, TrxR1 inh inconclusive, GLS inhibitor inactive, Sfp PPTase inh 10µM and TrxR1 substrate inactive.
COc1cccc(N2C(=O)NC(=O)C3(Cc4cc(C)ccc4N(C)C3)C2=O)c1 (configuration not stated) was read as VDR inhibitor inactive, KAT2A inh inactive, TrxR1 inh inactive, GLS inhibitor inactive, Sfp PPTase inh inactive and TrxR1 substrate inactive.
Oc1cc2c(cc1O)[C@H]1c3ccccc3CN[C@H]1CC2 was read as VDR inhibitor inactive, KAT2A inh inactive and Sfp PPTase inh 40µM.
For Cc1cc(C)c(Cn2c(C(=O)O)c(C=O)c3ccccc32)c(C)c1 the results were VDR inhibitor inactive, KAT2A inh inactive, TrxR1 inh inactive, GLS inhibitor inactive, Sfp PPTase inh inactive and TrxR1 substrate inactive.
COc1ccc(N2C(=O)NC(=O)/C(=C\c3ccc([N+](=O)[O-])s3)C2=O)cc1 was read as VDR inhibitor 71µM, KAT2A inh inactive, TrxR1 inh 25µM, GLS inhibitor 13µM, Sfp PPTase inh 40µM and TrxR1 substrate inactive.
For CCC(C)(S(=O)(=O)CC)S(=O)(=O)CC the results were VDR inhibitor inactive, KAT2A inh inactive, GLS inhibitor inactive and Sfp PPTase inh inactive.
O=c1[nH]cc(N(CCCl)CCCl)c(=O)[nH]1 was read as VDR inhibitor 18µM, KAT2A inh inactive, GLS inhibitor inactive and Sfp PPTase inh inconclusive.
C[C@H]1C(=O)O[C@H]2CCN3CC=C(COC(=O)[C@](C)(O)[C@@]1(C)O)C23 (some centres not stated) was read as Sfp PPTase inh inactive.
Screening CCOc1ccc(-n2c(O)c(N=Nc3c(C)n(C)n(-c4ccccc4)c3=O)c(=O)[nH]c2=O)cc1 returned VDR inhibitor inactive, KAT2A inh inactive, TrxR1 inh inactive, GLS inhibitor inconclusive, Sfp PPTase inh 45µM and TrxR1 substrate inactive.
`CCOP(=S)(OCC)Oc1cc(C)oc(=O)c1` gave VDR inhibitor 79µM, KAT2A inh inconclusive, TrxR1 inh inactive, GLS inhibitor inactive, Sfp PPTase inh 20µM and TrxR1 substrate inactive.
For CCCCOC(=O)N(C)SN(C)C(=O)Oc1cccc2c1OC(C)(C)C2 the results were VDR inhibitor 3.2µM, KAT2A inh inactive and Sfp PPTase inh inactive.
COc1ccc(N2C(=O)NC(=O)/C(=C/c3ccc([N+](=O)[O-])s3)C2=O)cc1 was read as VDR inhibitor 40µM, KAT2A inh inactive, TrxR1 inh 40µM, GLS inhibitor inactive, Sfp PPTase inh 25µM and TrxR1 substrate inactive.
`CCCC(C)c1nnc(NC(=O)CCS(=O)(=O)c2ccccc2)s1` (configuration not stated) gave VDR inhibitor 25µM, KAT2A inh inactive, TrxR1 inh inactive, GLS inhibitor inactive, Sfp PPTase inh 18µM and TrxR1 substrate inactive.
Screening Cc1ccc(/C=C2/C(=O)NC(=O)N(CCc3ccc(F)cc3)C2=O)o1 returned VDR inhibitor inactive, KAT2A inh inactive, TrxR1 inh inconclusive, GLS inhibitor inactive, Sfp PPTase inh 56µM and TrxR1 substrate inactive.
